The record followed here is PubChem BioAssay (NCATS).

Results filed as inconclusive are left out. A number with no mark means an inactive call. Calls of active or inactive are those of the source. Unless noted, calls follow the shape of the dose curve; as a rule, active = well fitted curve in the direction sought with a large enough effect; inconclusive = small, poorly fitted or top-dose-only effect, or another doubt; inactive = no such curve, though single readings can be large; an effect the other way counts as inactive or inconclusive.

Assay [1] deals with Aldehyde dehydrogenase, mitochondrial (Homo sapiens) (UniProt P05091). Kind of assay: qHTS for Inhibitors of the Aldehyde Dehydrogenase Family (ALDH2) Validation screens (AID 2061302; active = well fitted inhibition curve with a large enough effect; title and protocol of this record describe different tests;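 also: plate controls were DMSO vehicle for no effect and maximal DPI positive control response for full effect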).
The target of assay [2] is Retinaldehyde dehydrogenase 3 (Homo sapiens) (UniProt P47895). The experiment in a line: qHTS for Inhibitors of the Aldehyde Dehydrogenase Family (ALDH1A3) Validation screen (AID 2061312). Also: nearly all actives have a fitted effect of over 45% in size. Also: potency is read from the fitted curve at half-maximal effect. As to activity change, negative = inhibition: % is scaled to controls: 0 for no effect and ±100 for the full control effect.
A short description of assay [3]: BET inhibitor-based combinations targeting novel dependencies in MECOM-rearranged (r) AML: SET-2 cell line (AID 2202231).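 Also: plate controls were DMSO treated cells for no effect and wells without cells for full effect; nearly all actives have a fitted effect of over 35% in size.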 Particulars: SET-2 AML cells viability, CellTiter-Glo luminescence, 48 h; viability: stronger effect = lower value, series mostly up to about 46 µM. The procedure, abridged: (§1)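 Cells were plated at 500 per well and exposed to an 11-point dose series of each drug for 48 hr. Viability was measured by CellTiter-Glo luminescence, normalized to DMSO and empty-well controls, and summarized as AUC and per-cell-line Z-AUC.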

The nature of assay [4]: BET inhibitor-based combinations targeting novel dependencies in MECOM-rearranged (r) AML: OCI-AML3 cell line (AID 2202232).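 Also: series mostly up to about 46 µM; plate controls were DMSO vehicle wells for no effect and wells without cells for full effect; nearly all actives have a fitted effect of over 35% in size.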 Particulars: Potency: OCI-AML3 viability. The procedure, abridged:
as §1

Assay [5] is described as follows: BET inhibitor-based combinations targeting novel dependencies in MECOM-rearranged (r) AML: MV-4-11 cell line (AID 2202233). Also: nearly all actives have a fitted effect of over 45% in size. Also: potency is read from the fitted curve at half-maximal effect. The procedure, abridged: (§2)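 Activity is given as area under the curve and as Z-AUC, mean-centred within each cell line. It comes from 11-point dose curves normalized to DMSO and empty wells. CellTiter-Glo luminescence was read after 48 hr drug exposure of 500 cells/well.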

A short description of assay [6]: BET inhibitor-based combinations targeting novel dependencies in MECOM-rearranged (r) AML: HNT-34 cell line (AID 2202234). Also: nearly all actives have a fitted effect of over 35% in size. Also: potency is read from the fitted curve at half-maximal effect. In outline: as §2
A short description of assay [7]: BET inhibitor-based combinations targeting novel dependencies in MECOM-rearranged (r) AML: AML-191 cell line (AID 2202236;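 also: plate controls were vehicle wells for no effect and wells without cells for full effect; nearly all actives have a fitted effect of over 35% in size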). The procedure, abridged: as §1
Assay [8] in a line: BET inhibitor-based combinations targeting novel dependencies in MECOM-rearranged (r) AML: AML-194 cell line (AID 2202237;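 also: plate controls were vehicle wells for no effect and wells without cells for full effect; nearly all actives have a fitted effect of over 40% in size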). In outline:
as §1

A short description of assay [9]: BET inhibitor-based combinations targeting novel dependencies in MECOM-rearranged (r) AML: UCSD-AML1 cell line (AID 2202235).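 Also: series mostly up to about 46 µM; plate controls were DMSO vehicle wells for no effect and blank wells for full effect; nearly all actives have a fitted effect of over 40% in size.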 The procedure, abridged:
as §2

Assay [10] addresses Retinaldehyde dehydrogenase 3 (Homo sapiens) (UniProt P47895). Kind of assay: qHTS for Inhibitors of the Aldehyde Dehydrogenase Family (ALDH1A3) Primary screen (AID 2061315).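 Also: plate controls were DMSO vehicle for no effect and reference inhibitor for full effect.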
Assay [11] has the same target. The experiment in a line: qHTS for Inhibitors of the Aldehyde Dehydrogenase Family (ALDH1A3) Confirmatory screens (AID 2061311). Also: nearly all actives have a fitted effect of over 60% in size. Also: potency is read from the fitted curve at half-maximal effect. As to activity change, negative = inhibition: % is scaled to controls: 0 for no effect and ±100 for the full control effect.
The target in assay [12] is Retinal dehydrogenase 2 (Homo sapiens) (UniProt O94788). The experiment in a line: qHTS for Inhibitors of the Aldehyde Dehydrogenase Family (ALDH1A2) Confirmation screens (AID 2061314). Also: nearly all actives have a fitted effect of over 65% in size. Also: potency is read from the fitted curve at half-maximal effect.
The target in assay [13] is Aldehyde dehydrogenase, mitochondrial (Homo sapiens) (UniProt P05091). The experiment in a line: qHTS for Inhibitors of the Aldehyde Dehydrogenase Family (ALDH2) Confirmatory screens (AID 2061303; active = well fitted inhibition curve with a large enough effect; title and protocol of this record describe different tests; also: nearly all actives have a fitted effect of over 45% in size; also: potency is read from the fitted curve at half-maximal effect; as to activity change, negative = inhibition: % is scaled to controls: 0 for no effect and ±100 for the full control effect).
The nature of assay [14]: qHTS for Inhibitors of the Aldehyde Dehydrogenase Family (ALDH1A2, ALDH1A3, ALDH2, ALDH3A1) (AID 2061307). Also: nearly all actives have a fitted effect of over 50% in size. As to activity change, negative = inhibition: % is scaled to controls: 0 for no effect and ±100 for the full control effect.
Assay [15] has as its target Aldehyde dehydrogenase, mitochondrial (Homo sapiens) (UniProt P05091). The experiment in a line: qHTS for Inhibitors of the Aldehyde Dehydrogenase Family (ALDH2) Primary screen (AID 2061308). Also: nearly all actives have a fitted effect of over 55% in size. Also: potency is read from the fitted curve at half-maximal effect.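 As to activity change, negative = inhibition: plate controls were vehicle for no effect and reference inhibitor for full effect.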
The target in assay [16] is Aldehyde dehydrogenase 1A1 (Homo sapiens) (UniProt P00352). Kind of assay: qHTS for Inhibitors of the Aldehyde Dehydrogenase Family (ALDH1A1) Confirmatory screens (AID 2061316). Also: nearly all actives have a fitted effect of over 65% in size. Also: potency is read from the fitted curve at half-maximal effect.

In the case of `CC(=O)OCC(=O)[C@@]1(O)CC[C@H]2[C@@H]3CCC4=CC(=O)CC[C@]4(C)[C@H]3C(=O)C[C@@]21C`, the Potency result in assay [1], in assay [2], in [4], in assay [5], in assay [6] and in assay [7] was “inactive” in each case. In addition, in assay [8], the Potency result is “inactive”. For the same compound, the viability in assay [3] was 122%.
Turning to `CCC(=O)c1ccc2c(c1)N(CCCN(C)C)c1ccccc1S2`, the Potency result in assay [1] and in assay [2] was “inactive” throughout.
On to `NC(N)=NCCCCN=C(N)N`, for which the Potency entry in assay [1] and in [2] was “inactive” throughout.
In the case of `CN1CCN(C2=Nc3cc(Cl)ccc3Nc3ccccc32)CC1`, the Potency entry in [1], in assay [2], in assay [4], in assay [5] and in assay [8] was “inactive” throughout. Besides, the Potency in assay [6] is 20.9 µM (active).
For the compound `N[C@@H](Cc1c[nH]c2ccc(O)cc12)C(=O)O`, the Potency entry in assay [1], in assay [2], in assay [4], in assay [5], in assay [9] and in [7] was “inactive” throughout. In addition, in assay [8], the Potency entry was “inactive”. In addition, in assay [3], the viability was 98.1%.
With `O=c1c(-c2ccc(O)cc2)coc2cc(O)ccc12`, the Potency result in assay [1], in assay [2], in [9], in assay [7] and in assay [8] was “inactive” each time. Besides, in assay [3], the viability is 112%. Moreover, the results for the Potency in [5] and in assay [6] were 23.5 µM (active) and 16.6 µM (active), respectively.
As to `CCOC(=O)C(C)(C)Oc1ccc(Cl)cc1`, the Potency entry in assay [1], in [2], in assay [4], in assay [5], in [6] and in assay [9] was “inactive” throughout. Also, the Potency result in [7] and in [8] was “inactive” throughout. Also, the viability in assay [3] is 112%.
In the case of `N[C@@H]1CONC1=O`, the Potency entry in [1], in assay [2], in assay [4], in assay [5], in [6] and in [9] was “inactive” in each case. Further, the Potency entry in assay [7] and in assay [8] was “inactive” throughout. Further, the viability in assay [3] was 117%.
With `NC[C@H](O)c1ccc(O)c(O)c1`, the Potency entry in assay [1], in assay [10], in assay [4], in assay [5], in assay [6] and in [7] was “inactive” each time. Further, the Potency result in [8] is “inactive”. Besides, in [3], the viability was 116%.
Consider `N[C@H]1CONC1=O`, for which the Potency result in [1] and in assay [2] was “inactive” in each case.
Turning to `O=C(Nc1ccccc1Cl)c1cnc2ccc(C3CCNCC3)cn12`, the Potency result in assay [11], in [2], in [12] and in assay [10] was “inactive” each time.
As for `O=C(O)c1ccc2c(c1)C(=O)N([C@]1(C(=O)O)C[C@H]1c1ccccc1)C2=O`, the Potency entry in [13], in [14], in assay [15], in assay [11], in assay [12] and in [10] was “inactive” throughout.
`CCN(CC)CCOCCOC(=O)C(CC)(CC)c1ccccc1`: the Potency result in assay [13], in assay [14], in [15], in [2], in assay [12] and in assay [10] was “inactive” in each case. Besides, the Potency entry in assay [16] is “inactive”. Besides, the activity change, negative = inhibition in assay [11] is -17.9% [at 0.022 µM].
`C[C@H]1CO[C@@H]2Cn3cc(C(=O)NCc4ccc(F)cc4F)c(=O)c(O)c3C(=O)N12`: the Potency entry in assay [13], in [14], in assay [15], in assay [11], in assay [2] and in assay [12] was “inactive” in each case. Also, the Potency entry in [10] and in [16] was “inactive” each time.
In the case of `Oc1cc(Nc2ccccc2)cc2cccnc12`, the Potency entry in assay [13], in assay [14], in assay [15] and in [12] was “inactive” each time. In assay [11], the Potency is 0.283 µM (active).
As to `NC(=O)C1CCN(c2nc(-c3ccc([N+](=O)[O-])cc3)cs2)CC1`, the Potency in [13] was 25.1 µM (active); in [14], 11.3 µM (active); in [11], 22.5 µM (active); in assay [12], 3.18 µM (active). Also, the Potency result in assay [15] and in assay [10] was “inactive” each time.
Turning to `C=C(C(=O)OC)C1CCC2(C)C(O[C@@H]3O[C@H](CO)[C@@H](O)[C@H](O)[C@H]3O)CC(=O)C(C)C2C1O` (stereo partly specified), the Potency entry in assay [13], in [14], in [15] and in assay [12] was “inactive” throughout. For the same compound, the Potency in [11] is 11 µM (active).
Turning to `Cn1nnnc1Sc1ncnc2scc(Br)c12`, the Potency result in [13], in assay [14], in assay [15], in assay [11], in assay [12] and in [10] was “inactive” in each case.
For the compound `Cc1ccc(S(=O)(=O)c2ccc([N+](=O)[O-])o2)cc1`, the Potency is 1.59 µM (active) in assay [13]; 0.708 µM (active) in assay [14]; 0.562 µM (active) in assay [15]; 11.2 µM (active) in assay [11]; 1.41 µM (active) in [2]; 3.98 µM (active) in [12]. The Potency in assay [16] is 0.504 µM (active).
For the compound `O=[S+]([O-])(NCc1nccs1)c1ccc(Nc2nc(-c3ccccc3)cs2)cc1`, the Potency result in assay [13], in assay [14], in assay [15], in assay [11], in [12] and in [10] was “inactive” each time.
On to `Cc1nc2ccc(Nc3nc(Nc4c(C)cc(C=CC#N)cc4C)nc4nc[nH]c34)cc2s1`, for which the Potency entry in assay [13], in [15], in [11], in assay [12] and in assay [10] was “inactive” each time. In addition, in assay [14], the Potency was 10.1 µM (active).
For the compound `O=C1CCCC2=C1C(c1cccnc1Cl)N=C(Nc1nc3ccccc3o1)N2` (stereo unspecified), the Potency entry in assay [13], in assay [14], in assay [15], in assay [11] and in assay [10] was “inactive” each time. Moreover, in assay [12], the Potency was 22.5 µM (active).
Turning to `NC(N)=NCCC[C@H](NC(=O)c1sccc1NS(=O)(=O)c1cccc2nsnc12)C(=O)O`, the Potency entry in [13], in assay [14], in assay [15], in [11], in assay [2] and in assay [12] was “inactive” each time. For the same compound, the Potency entry in assay [10] and in [16] was “inactive” throughout.
Regarding `Nc1ncnc2c1ncn2[C@@H]1O[C@H](CN[S+](=O)([O-])NC(=O)c2cccc(-c3noc(-c4ccccc4F)n3)c2)[C@@H](O)[C@H]1O`, the Potency entry in [13] and in assay [15] was “inactive” each time. Further, the Potency in assay [14] is 1.2 µM (active); in [11], 0.252 µM (active); in [12], 14.2 µM (active).
Take `CC(C)c1ccccc1-c1ncc(F)c(NCc2ccc(-c3cccnc3)cc2)n1`: the Potency was 5.01 µM (active) in assay [13], 14.1 µM (active) in assay [14] and 8.96 µM (active) in assay [11]. The Potency entry in [15] and in [12] was “inactive” throughout.
As to `COc1ccc(C2Nc3ccccc3C(=O)N2Cc2ccc(Cl)cc2)cc1COc1ccc(NC(C)=O)cc1` (stereo unspecified), the Potency in [13] was 3.98 µM (active); in [14] it was 2.25 µM (active); in assay [11], 3.55 µM (active); in assay [12], 12.7 µM (active). The Potency entry in assay [15] and in assay [10] was “inactive” in each case.
With `O=C1NS(=O)(=O)c2cc3c(cc21)C(=O)NS3(=O)=O`, the Potency result in assay [13], in assay [14], in assay [15], in [11], in assay [12] and in assay [10] was “inactive” throughout.
In the case of `CC(=O)Nc1sc2c(c1-c1cnn(C(C)=O)c1)CCNC2`, the Potency entry in assay [13], in [14], in [15], in [11], in assay [12] and in [10] was “inactive” each time.
